Measured values taken from the supplement of paper PMC11006884.
The full data set covers some 6,500 targets. This sample favours those with a hit. About 2% of all pairs of compound and target were hits.

These targets were tested with COC(=O)C#Cc1ccccc1 [methyl 3-phenylpropiolate] (assay: log2 ratio of iodoacetamide-alkyne labeling of the cysteine site, DMSO over compound (competition); higher = stronger covalent engagement of the cysteine by the compound, active = 1 or more). Details: 500 µM; treatment time 1 h; system: HEK293T cell lysate.
Outline: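 After 1 h at ambient temperature with vehicle or electrophile (500 µM), HEK293T lysate (2 mg/mL) was labelled for 1 h with iodoacetamide alkyne and clicked to sCIP-TMT reagents. Pooled samples were trypsin-digested overnight at 37 °C, streptavidin-enriched, acid-eluted and analysed by Orbitrap Eclipse LC-MS/MS with FAIMS, then quantified in FragPipe over three replicates with duplicate channels. A cysteine's log2 competition ratio is its mean control-channel over mean compound-channel reporter intensity. Cysteines quantified in only one replicate were not included.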

Sequence of UniProt A5PLL7 (A5PLL7 whole entry, looked up): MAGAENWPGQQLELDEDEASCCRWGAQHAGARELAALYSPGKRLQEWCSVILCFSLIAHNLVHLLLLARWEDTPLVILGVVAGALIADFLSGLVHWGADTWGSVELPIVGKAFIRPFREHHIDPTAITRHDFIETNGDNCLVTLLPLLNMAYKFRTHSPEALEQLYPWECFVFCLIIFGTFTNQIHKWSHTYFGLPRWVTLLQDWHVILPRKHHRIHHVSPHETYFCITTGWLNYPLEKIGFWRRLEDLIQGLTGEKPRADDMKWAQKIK
Sequence of UniProt O75533 (O75533 whole entry, looked up): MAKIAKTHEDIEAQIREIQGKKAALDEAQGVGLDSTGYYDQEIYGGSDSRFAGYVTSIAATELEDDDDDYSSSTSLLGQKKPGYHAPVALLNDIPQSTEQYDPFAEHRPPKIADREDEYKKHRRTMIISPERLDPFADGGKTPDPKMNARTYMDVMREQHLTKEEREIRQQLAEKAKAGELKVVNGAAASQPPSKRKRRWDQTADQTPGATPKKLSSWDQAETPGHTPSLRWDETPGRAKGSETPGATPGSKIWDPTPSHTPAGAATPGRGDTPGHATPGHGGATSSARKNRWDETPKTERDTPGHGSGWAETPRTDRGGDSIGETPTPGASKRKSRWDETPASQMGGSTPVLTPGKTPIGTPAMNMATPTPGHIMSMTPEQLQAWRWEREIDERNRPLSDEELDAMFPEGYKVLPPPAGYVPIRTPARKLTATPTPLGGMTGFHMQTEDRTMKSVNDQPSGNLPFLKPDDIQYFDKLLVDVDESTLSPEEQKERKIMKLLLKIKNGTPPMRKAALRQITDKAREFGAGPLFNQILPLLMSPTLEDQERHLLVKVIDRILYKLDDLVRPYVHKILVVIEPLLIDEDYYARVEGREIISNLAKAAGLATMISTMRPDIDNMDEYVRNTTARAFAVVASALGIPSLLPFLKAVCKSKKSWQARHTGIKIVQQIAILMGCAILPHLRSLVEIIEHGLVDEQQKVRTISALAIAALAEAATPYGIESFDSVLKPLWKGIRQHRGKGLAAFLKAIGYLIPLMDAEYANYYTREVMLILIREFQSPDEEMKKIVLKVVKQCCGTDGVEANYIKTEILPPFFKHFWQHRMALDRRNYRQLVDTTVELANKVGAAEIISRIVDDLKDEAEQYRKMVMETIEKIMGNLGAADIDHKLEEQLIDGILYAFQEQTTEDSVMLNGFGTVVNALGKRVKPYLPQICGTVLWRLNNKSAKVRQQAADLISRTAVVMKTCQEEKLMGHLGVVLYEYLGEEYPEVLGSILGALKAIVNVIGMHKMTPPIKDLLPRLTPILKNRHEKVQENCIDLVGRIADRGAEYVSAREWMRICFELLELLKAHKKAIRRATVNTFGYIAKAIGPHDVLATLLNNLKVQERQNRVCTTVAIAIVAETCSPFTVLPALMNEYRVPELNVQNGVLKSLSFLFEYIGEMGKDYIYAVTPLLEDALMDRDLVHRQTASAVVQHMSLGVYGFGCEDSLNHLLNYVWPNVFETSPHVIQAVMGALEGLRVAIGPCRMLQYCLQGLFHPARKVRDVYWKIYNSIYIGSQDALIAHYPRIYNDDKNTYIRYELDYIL
Sequence of UniProt O14893 (O14893 whole entry, looked up): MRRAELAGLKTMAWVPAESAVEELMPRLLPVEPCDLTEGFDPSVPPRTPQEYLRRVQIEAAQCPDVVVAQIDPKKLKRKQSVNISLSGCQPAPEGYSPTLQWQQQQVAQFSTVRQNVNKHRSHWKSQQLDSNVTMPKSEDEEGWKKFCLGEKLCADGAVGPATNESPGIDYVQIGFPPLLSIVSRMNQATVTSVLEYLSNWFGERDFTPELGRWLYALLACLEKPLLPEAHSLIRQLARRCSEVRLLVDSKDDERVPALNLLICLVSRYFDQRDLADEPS
Sequence of UniProt O60763 (O60763 whole entry, looked up): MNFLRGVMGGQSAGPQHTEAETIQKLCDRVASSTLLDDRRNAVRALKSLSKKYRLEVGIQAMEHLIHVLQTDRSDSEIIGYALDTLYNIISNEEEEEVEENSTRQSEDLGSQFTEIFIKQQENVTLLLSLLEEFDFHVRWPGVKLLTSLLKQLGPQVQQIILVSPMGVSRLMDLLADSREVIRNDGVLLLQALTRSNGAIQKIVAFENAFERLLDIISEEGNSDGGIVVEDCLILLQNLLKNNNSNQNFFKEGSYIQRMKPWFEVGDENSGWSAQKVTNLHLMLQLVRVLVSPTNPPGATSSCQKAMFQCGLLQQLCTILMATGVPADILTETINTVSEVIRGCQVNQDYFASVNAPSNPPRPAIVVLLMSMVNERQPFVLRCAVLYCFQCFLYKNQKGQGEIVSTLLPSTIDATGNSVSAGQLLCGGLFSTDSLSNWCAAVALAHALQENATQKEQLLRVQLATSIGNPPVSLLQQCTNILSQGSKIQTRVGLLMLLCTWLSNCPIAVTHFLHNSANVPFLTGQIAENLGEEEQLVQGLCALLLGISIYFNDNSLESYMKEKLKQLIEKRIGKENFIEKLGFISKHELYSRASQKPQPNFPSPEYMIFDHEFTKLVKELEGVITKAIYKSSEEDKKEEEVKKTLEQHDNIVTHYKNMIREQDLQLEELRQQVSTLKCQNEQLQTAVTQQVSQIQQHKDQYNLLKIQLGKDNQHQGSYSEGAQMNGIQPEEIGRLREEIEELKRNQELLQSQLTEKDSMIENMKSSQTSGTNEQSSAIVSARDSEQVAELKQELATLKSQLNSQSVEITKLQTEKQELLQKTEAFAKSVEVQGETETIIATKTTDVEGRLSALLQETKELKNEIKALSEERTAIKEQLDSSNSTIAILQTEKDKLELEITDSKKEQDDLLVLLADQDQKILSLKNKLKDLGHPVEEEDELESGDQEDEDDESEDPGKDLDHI
Sequence of UniProt O15226 (O15226 whole entry, looked up): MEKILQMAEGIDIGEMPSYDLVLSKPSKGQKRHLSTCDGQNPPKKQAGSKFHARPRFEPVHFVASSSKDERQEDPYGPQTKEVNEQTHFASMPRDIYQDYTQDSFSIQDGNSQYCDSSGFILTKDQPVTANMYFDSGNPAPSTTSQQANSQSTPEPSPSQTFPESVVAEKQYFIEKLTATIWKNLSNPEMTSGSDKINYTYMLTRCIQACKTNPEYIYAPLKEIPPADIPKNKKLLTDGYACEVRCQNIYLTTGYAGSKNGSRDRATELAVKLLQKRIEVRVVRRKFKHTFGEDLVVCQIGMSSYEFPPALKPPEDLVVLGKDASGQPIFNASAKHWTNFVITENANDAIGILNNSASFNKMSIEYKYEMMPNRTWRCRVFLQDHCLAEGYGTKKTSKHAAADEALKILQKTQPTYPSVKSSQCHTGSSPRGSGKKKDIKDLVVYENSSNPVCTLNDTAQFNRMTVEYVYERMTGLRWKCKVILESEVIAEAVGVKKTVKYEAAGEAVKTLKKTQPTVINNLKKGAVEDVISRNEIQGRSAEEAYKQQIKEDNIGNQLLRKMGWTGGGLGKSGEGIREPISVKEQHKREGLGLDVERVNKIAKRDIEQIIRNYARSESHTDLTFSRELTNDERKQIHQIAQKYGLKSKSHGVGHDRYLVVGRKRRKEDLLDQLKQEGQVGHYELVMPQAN
Sequence of UniProt O15287 (O15287 whole entry): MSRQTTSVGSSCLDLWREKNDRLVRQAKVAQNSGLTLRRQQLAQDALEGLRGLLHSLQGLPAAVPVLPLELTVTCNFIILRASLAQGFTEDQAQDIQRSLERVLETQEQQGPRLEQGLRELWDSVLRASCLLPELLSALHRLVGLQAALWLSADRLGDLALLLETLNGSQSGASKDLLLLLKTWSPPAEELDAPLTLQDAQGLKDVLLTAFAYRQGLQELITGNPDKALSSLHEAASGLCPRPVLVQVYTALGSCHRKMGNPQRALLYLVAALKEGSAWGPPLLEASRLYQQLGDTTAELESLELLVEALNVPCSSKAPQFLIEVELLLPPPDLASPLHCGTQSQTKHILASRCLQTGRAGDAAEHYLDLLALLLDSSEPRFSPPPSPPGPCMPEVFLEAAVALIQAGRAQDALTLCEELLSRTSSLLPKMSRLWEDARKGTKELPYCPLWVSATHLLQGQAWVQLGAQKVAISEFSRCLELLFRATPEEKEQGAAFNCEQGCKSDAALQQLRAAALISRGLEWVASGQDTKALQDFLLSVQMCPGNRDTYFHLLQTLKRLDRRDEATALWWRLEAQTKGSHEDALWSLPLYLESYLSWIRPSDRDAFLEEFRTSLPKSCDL
Sequence of UniProt A6NDG6 (A6NDG6 whole entry, looked up): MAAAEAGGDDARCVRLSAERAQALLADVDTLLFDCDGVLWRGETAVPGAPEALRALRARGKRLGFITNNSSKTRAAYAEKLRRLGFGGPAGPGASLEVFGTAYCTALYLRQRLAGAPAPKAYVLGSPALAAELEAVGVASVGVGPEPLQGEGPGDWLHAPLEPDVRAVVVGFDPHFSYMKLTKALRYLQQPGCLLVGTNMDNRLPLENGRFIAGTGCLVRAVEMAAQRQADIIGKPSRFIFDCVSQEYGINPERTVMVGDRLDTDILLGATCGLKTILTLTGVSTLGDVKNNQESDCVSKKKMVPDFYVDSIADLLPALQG
Sequence of UniProt O75569 (O75569 whole entry): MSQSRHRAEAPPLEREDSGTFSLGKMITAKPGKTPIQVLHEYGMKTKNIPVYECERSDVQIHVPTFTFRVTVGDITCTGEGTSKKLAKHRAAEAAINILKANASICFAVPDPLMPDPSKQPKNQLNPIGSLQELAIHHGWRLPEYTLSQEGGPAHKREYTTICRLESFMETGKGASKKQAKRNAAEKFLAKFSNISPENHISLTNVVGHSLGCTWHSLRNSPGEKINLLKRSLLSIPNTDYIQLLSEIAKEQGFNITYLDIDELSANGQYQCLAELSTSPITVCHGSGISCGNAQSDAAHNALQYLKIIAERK

Row | Target | log2 ratio of iodoacetamide-alkyne labeling
1 | SF3B1 C677 (UniProt O75533) | 0.316 (inactive)
2 | PRKRA C106 (UniProt O75569) | 1.07 (active)
3 | IPO5 C750 (UniProt O00410) | 0.168 (inactive)
4 | GEMIN2 C63 (UniProt O14893) | 0.211 (inactive)
5 | UniProt O75153_C153 | 0.605 (inactive)
6 | FANCG C417 (UniProt O15287) | 0.36 (inactive)
7 | UniProt O43303_C535 | 0.837 (inactive)
8 | NKRF C37 (UniProt O15226) | 1.02 (active)
9 | FLNB C2556 (UniProt O75369) | 0.079 (inactive)
10 | UniProt O43929_C16 | 0.153 (inactive)
11 | DNM1L C446 (UniProt O00429) | 0.102 (inactive)
12 | PGP C297 (UniProt A6NDG6) | 1.17 (active)
13 | PFAS C1285 (UniProt O15067) | 1.36 (active)
14 | PFAS C606 (UniProt O15067) | 1.53 (active)
15 | TMEM189 C21 (UniProt A5PLL7) | 1.52 (active)
16 | USO1 C303 (UniProt O60763) | 0.712 (inactive)
17 | PCF11 C1534 (UniProt O94913) | 0.259 (inactive)
